# Screening results: PubChem BioAssay, Sanford-Burnham Center for Chemical Genomics
# Most compounds without a hit are left out; they make up all but 4% or so of the library.
# KKLEB cytotox = counter-screen for CF NF-kB inhibitors: cytotoxicity; KKLEB CF airway cells viability, ATPlite luminescence, overnight; hits give low values; cells stimulated with P. aeruginosa culture filtrate; activity change (cytotoxicity), % at 5 µM; 0.36% of 360,000 active;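 active = corrected activity change at or below -50% at 5 µM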
# TROY signal inh = inhibitors of TROY-dependent NF-kB signaling | Q293 LMP1-TROYcd NF-kB luciferase reporter, 4 h | inhibition, % at 10 µM | 0.98% of 360,000 active | AID 1347056;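 active = compounds whose plate-normalised and pattern-corrected inhibition of the luciferase reporter signal at the single screening dose is 50% or more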
# HIF-2a inh = inhibitors of HIF-2a; 786-0 RCC cells HIF-2a reporter, luciferase luminescence, overnight; inhibition, % at 18.8 µM; 0.72% of 360,000 active;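 active = inhibition of the luminescence signal of 40% or more relative to plate controls, in a single-dose primary screen at 18.75 µM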
# CF NFkB inh = cystic fibrosis NF-kB activation inhibition; KKLEB NF-kB-GFP reporter, PAF-induced, GFP fluorescence overnight; inhibition, % at 5 µM; 0.86% of 360,000 active;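 active = at least 50% inhibition at 5 µM, scaled per plate between neutral and stimulator controls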;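 note: PAF is a Pseudomonas aeruginosa culture filtrate used as stimulus; plate controls were PAF-stimulated DMSO wells for no effect and unstimulated DMSO wells for full effect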
# Peg3 promoter = Peg3 promoter activity inhibition; inhibition, % at 20 µM; 1.7% of 360,000 active; HeLa PEG-Prom luciferase reporter, luminescence, overnight;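 active = inhibition of at least 50% at 20 µM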
# TWEAK-Fn14 inh = TWEAK-Fn14 signaling inhibition | AID 1159606 | inhibition, % at 10 µM | TWEAK-stimulated Fn14 reporter cells, luciferase luminescence, 8 h | 2% of 360,000 active; in the data active = inhibition above about 50%
# Starred values were filed as active, the others as inactive; . = no result given.
SMILES,KKLEB cytotox,TROY signal inh,HIF-2a inh,CF NFkB inh,Peg3 promoter,TWEAK-Fn14 inh
CC1C(=O)Nc2ccc(S(=O)(=O)N3CCCCCC3)cc21 (stereo not given),8.0,-4.4,9.8,-8.3,4.6,-4.5
COC(=O)c1ccccc1S(=O)(=O)C(C)(C)C,-2.3,24.9,15.8,9.3,3.9,-24.7
Cc1cc(Sc2nnc(/N=C/N(C)C)s2)c2ccccc2n1,-29.4,34.6,34.5,58.6*,13.9,81.0*
Cc1ccc2c(c1)N(CC(=O)N1CCCC1)C(=O)c1cccnc1O2,9.6,-13.2,11.3,6.7,19.7,6.6
CC(C)CNC(=O)c1ccccc1NC(=O)CN(c1ccc2c(c1)OCCO2)S(C)(=O)=O,14.4,21.3,11.0,-19.7,-0.8,89.7*
CC(O)c1nc2ccccc2n1C/C=C/c1ccccc1 (stereo not given),12.8,7.4,3.0,10.2,12.3,0.7
COc1ccc(/C=C/C(=O)Oc2ccc(/C=N/NC(=O)c3ccccc3)cc2)cc1OC,-68.2*,-14.2,-37.9,51.5*,-78.1,-49.9
CC(C)(C)NC(=O)C(c1ccc(C(F)(F)F)cc1)n1c(=O)c(-c2cc3ccccc3[nH]2)nc2ccccc21 (stereo not given),.,.,1.5,.,.,.
COC(=O)c1ccc2nc(-c3ccc(OC)c(OC)c3)c(Cc3ccc(OC)cc3C)n2c1,-16.4,5.9,11.7,16.0,1.8,-13.3
COc1cccc(C(=O)COc2cccc(NC(=O)c3cccc([N+](=O)[O-])c3)c2)c1,-0.6,.,-7.1,5.7,28.6,63.9*
O=C(Cn1ccc(NC(=O)OCc2ccccc2)nc1=O)NCc1nc2ccccc2[nH]1,1.2,-12.3,11.9,1.8,-16.8,-4.2
Cc1cc(C)c(NC(=O)c2cccc3c2C(=O)N(C2CCCCC2)C3)c(C)c1,0.9,29.2,14.6,6.5,55.9*,-17.4
COc1ccccc1N1C(C)=CC(=C(C#N)c2nc3ccccc3s2)C=C1C,-2.1,71.8*,5.1,5.1,0.2,83.0*
C=CCNC(=O)c1cc(-c2ccncc2)nc2c(C)cc(C)cc12,-0.1,84.2*,12.4,-16.4,3.0,-8.1
CCC(=O)OCC(=O)C1(OC(=O)CC)[C@H](C)C[C@H]2[C@H]3[C@H]([C@@H](O)C[C@@]21C)[C@@]1(C)C=CC(=O)C=C1C[C@H]3Cl (stereo not given in full),31.7,16.4,28.1,69.0*,-9.2,-40.0
O=C(CN(Cc1ccco1)C(=O)CCC(=O)Nc1ccccn1)NCc1ccccc1,12.4,-2.3,16.1,-12.6,-0.8,6.3
COCc1cc(=O)n2[nH]cc(-c3ccsc3)c2n1,8.8,9.6,7.6,-6.1,20.5,6.4
COc1ccc(C(=O)O/N=C(\N)c2ccccc2)c(OC)c1,-22.7,76.6*,7.3,-17.3,-93.5,86.0*
CSc1ccc2c(c1)C(N1CCN(C)CC1)Cc1ccc(F)cc1S2 (stereo not given),-24.9,14.5,-14.2,10.7,115.2*,-72.1
OC[C@H]1O[C@@H](c2nc3ccc(-c4nc(-c5ccc(Br)cc5)no4)cc3[nH]2)C[C@@H]1O,13.7,45.7,-296.2,-37.6,-182.0,63.0*
CC1CCN(c2ccc(NC(=O)c3ccc([N+](=O)[O-])o3)cc2)CC1,-98.2*,9.3,52.9*,95.3*,105.9*,41.7
CC(=O)OCC(=O)C1(O)CCC2C3CCC4=CC(=O)C=CC4(C)C3C(=O)CC21C (stereo not given),4.2,-9.9,3.5,13.8,0.8,-16.2
COc1cc2c(cc1OC)C(c1ccc3c(c1)Cc1ccccc1-3)OC(=O)C2 (stereo not given),-11.0,-21.7,-57.9,27.3,-77.6,0.5
O=C(Nc1cccc2ccccc12)c1ccc([N+](=O)[O-])o1,-23.9,-9.3,31.0,82.7*,37.4,26.4
O=C(Nc1cccc(Cl)c1)c1cccc(Oc2ccc([N+](=O)[O-])cc2Cl)c1,-1.5,43.5,-40.1,22.7,33.7,82.1*
SMILES,KKLEB cytotox,TROY signal inh,HIF-2a inh,CF NFkB inh,Peg3 promoter,TWEAK-Fn14 inh
Cc1cc(O)c(C(=O)/C=C/c2ccc(Cl)cc2)c(=O)o1,7.8,-37.0,-97.2,-20.4,-119.2,14.0
COc1ccc(/C=C2\Sc3ccc(C(=O)NCCN4CCCCCC4)cc3N(C)C2=O)cc1,4.1,26.7,3.7,9.9,35.8,-27.3
Cc1ccc(S(=O)(=O)N2CCc3ccccc3C2)cc1,1.0,-8.4,7.6,-10.2,12.6,7.7
CN1C(=O)/C(=N\OC(=O)c2cccc3ccccc23)c2ccccc21,-32.7,-16.9,39.8,7.9,74.4*,17.1
NC(=O)c1c(NC(=O)c2ccc([N+](=O)[O-])o2)sc2c1CCCC2,-64.0*,-5.9,7.2,107.4*,99.4*,12.8
CN(C)c1cccc(C(=O)NCCCSc2ccccc2)c1,-9.9,-29.2,-167.7,-23.0,-147.9,-14.4
Cc1cc(C)nc(NC(=O)CCCC(=O)O)c1,0.3,-2.0,3.5,-9.4,14.8,-0.1
Cc1nc2c(ccc3nc(NC(=O)c4ccc5c(c4)OCCO5)sc32)s1,-53.3*,30.8,-172.9,14.3,-4.6,16.4
CC1(C)CC[C@]2(C(=O)O)CC[C@]3(C)C(=CCC4[C@]56CC[C@@](O)(OC5)C(C)(C)C6CC[C@]43C)C2C1 (stereo not given in full),3.7,65.2*,13.4,28.1,7.2,23.3
CN1OC[C@@H]2CN(Cc3ccc(Cl)cc3)[C@H](c3cccc(Br)c3)C[C@@H]21,-19.4,13.4,4.3,20.4,4.4,18.2
COc1cc(F)cc(-c2ccc3c(c2)c(-c2cccs2)c(-c2cc(OC)cc(OC)c2)n3C)c1,-21.4,38.0,12.3,24.6,4.1,34.7
Nc1cc(Nc2ccccc2)ccn1,-23.9,0.8,4.3,-8.6,-17.6,10.5
COc1cc(C2C3=C(COC3=O)OC(C)(C)Oc3cc4c(cc32)OCO4)cc(OC)c1OC (stereo not given),-40.3,16.7,23.4,64.2*,-20.8,-5.3
Cn1c(CCN2CCN(c3ccccn3)CC2)nc2cc(NC(=O)COc3ccc(Cl)cc3)ccc21,-11.7,50.1*,22.3,22.9,52.2*,54.2*
Cc1ccc(C(=O)O/N=C(\N)c2nonc2N)cc1,13.5,66.0*,-83.4,-6.3,-149.0,54.9*
COc1ccc(NC(=O)c2cc(C)cc(C)c2)cc1S(=O)(=O)N1CCCCC1,1.7,4.9,18.5,37.4,26.4,7.1
CCCCCCCCSc1nnc(/N=C/N(C)C)s1,7.3,3.2,4.0,6.1,1.7,-0.9
Cc1ccc(Nc2nc(Cl)nc(N(C)C#N)n2)cc1,-1.2,8.7,15.5,-13.7,12.1,89.5*
CO[C@H]1CC[C@@]2(C)[C@@H](CC[C@@H]3[C@@H]2CC[C@@]2(C)[C@H]3C[C@H](C(=O)N[C@@H](CCCN=C(N)N)C(=O)NCC(=O)N[C@@H](CC(=O)O)C(N)=O)O[C@]23CCCO3)C1,15.3,-3.8,6.4,-5.4,-21.7,-9.4
COC(=O)c1ccc2nc(-c3ccc(C#N)cc3)c(Cc3cccc(F)c3)n2c1,-29.5,2.6,9.4,-25.6,-2.3,9.7
